# Screening results as filed in PubChem.
# In the library only some 7.4% were active in any assay of this set; here they are far more common.
# NPC1 promoter act: activators of NPC1 promoter; Huh7 NPC1 promoter luciferase reporter, 24 h; Potency, µM (doses to about 9.22 µM), for inactives: at the top dose activation, actives largely listed as activators; actives 2.4% (n = 320,000); also: % of control where 0% means no effect; nearly all actives have a fitted effect of over 60% in size
#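 Huh7 cells stably carrying NPC1 promoter–luciferase, plated in Opti-MEM with 10% FBS for 2 h, were exposed to compound in DMSO for 24 h at 37 °C; luciferase reagent was added for 10 min and luminescence read.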
# KinaseGlo FLuc: blocks Kinase-Glo luciferase, a counter-screen artifact; Kinase-Glo luciferase, ATP luminescence, 8 min; Potency, µM (series often up to 38.3 µM), inactives show at the top dose activity change, negative = inhibition, most hits filed as inhibitors; actives 0.28% (n = 200,000); AID 1379; also: % is scaled to controls: 0 for no effect and ±100 for the full control effect; nearly all actives have a fitted effect of over 60% in size
#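 Light output from Kinase-Glo luciferase with luciferin and 10 uM ATP in 50 mM imidazole pH 7.2, KCl, MgCl2, Tween 20, BSA; compound pin-delivered, 8-min ambient incubation, then luminescence read.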
# ELG1 genotoxic: genotoxicity induction in ELG1-luciferase HEK293T cells | Potency, µM (doses to about 46 µM), inactives show top-dose activity change, positive = activation, most hits filed as activators | AID 504466 | HEK293T ELG1-luciferase reporter, luminescence, 16 h | actives 1.3% (n = 330,000); also: % of control where 0% means no effect; nearly all actives have a fitted effect of over 60% in size
#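 Quantitative HTS format in 1536-well plates. HEK293T ELG1-luciferase reporter cells receive test compound and are incubated 16 hr at 37 °C, 5% CO2; ONE-Glo added, 30 min room temperature, then luminescence read.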
# FLuc counter: firefly luciferase modulation, counter-screen for miR-21 project. P08659. Potency, µM (highest dose often 57.5 µM), for the others: at the highest dose activity change, negative = inhibition, usual class: inhibitors. AID 588342. actives 6.9% (n = 360,000). purified FLuc, Km substrates, luminescence inhibition;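 also: plate controls were vehicle for no effect and reference inhibitor for full effect; nearly all actives have a fitted effect of over 55% in size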
# Target sequence (P08659 whole entry, looked up): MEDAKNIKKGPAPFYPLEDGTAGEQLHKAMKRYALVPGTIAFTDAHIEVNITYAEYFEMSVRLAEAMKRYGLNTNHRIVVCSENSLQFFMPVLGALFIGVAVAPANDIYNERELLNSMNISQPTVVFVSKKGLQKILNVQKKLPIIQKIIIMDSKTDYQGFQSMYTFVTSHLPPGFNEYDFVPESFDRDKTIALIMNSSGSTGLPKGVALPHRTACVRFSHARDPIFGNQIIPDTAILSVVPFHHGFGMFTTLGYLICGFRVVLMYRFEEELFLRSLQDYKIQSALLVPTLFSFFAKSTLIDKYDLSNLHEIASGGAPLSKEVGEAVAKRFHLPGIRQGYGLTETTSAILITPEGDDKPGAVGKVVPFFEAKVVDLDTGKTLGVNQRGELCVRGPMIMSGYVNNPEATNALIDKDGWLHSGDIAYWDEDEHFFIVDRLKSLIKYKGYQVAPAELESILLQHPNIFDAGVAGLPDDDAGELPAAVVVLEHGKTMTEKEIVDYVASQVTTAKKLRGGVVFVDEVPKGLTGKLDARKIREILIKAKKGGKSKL
#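 Biochemical qHTS of compounds, final roughly 60 µM downward over six points, against 10 nM purified firefly luciferase using Km concentrations of substrates (10 uM D-luciferin, 10 uM ATP) in Tris acetate pH 7.5 buffer; luminescence output.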
# SMN2 splice enh: increases expression of the SMN2 splice variant; AID 1458; Potency, µM (highest dose often 46.1 µM), without a hit: at the top dose activity change, positive = activation, hits mostly activators; actives 2.8% (n = 210,000); HEK293 SMN2-luciferase splicing reporter, luminescence, 30-36 h; also: % of control where 0% means no effect; nearly all actives have a fitted effect of over 55% in size
#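 qHTS luciferase splicing reporter: luminescence rises when SMN2 exon 7 is included in transfected HEK293 cells. Compound exposure lasted 30-36 h at 37C, with 4.5 mM final sodium butyrate as control, followed by a ONE-Glo read.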
# Rab9 prom act: activates the Rab9 promoter; Huh7 Rab9 promoter-luciferase reporter, luminescence, 24 h; Potency, µM (doses to about 9.22 µM), inactives show at the top dose activation, negative = inhibition, usual class: activators; actives 2.8% (n = 320,000); also: % of control where 0% means no effect; nearly all actives have a fitted effect of over 60% in size
#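 Cells were plated at 1500 per well in reduced-serum medium with 10% FBS and left 2 h. Compound in DMSO was then added for 24 h at 37 °C. Reporter signal was read by luminescence after 10 min with luciferase detection reagent.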
# Numbers without * were called inactive; ? = inconclusive; nt = no result shown. Calls follow the shape of the dose curve; as a rule, active = well fitted curve in the direction sought with a large enough effect; inconclusive = small, poorly fitted or top-dose-only effect, or another doubt; inactive = no such curve, though single readings can be large; an effect the other way counts as inactive or inconclusive. Potency is read from the fitted curve at half-maximal effect.
SMILES,NPC1 promoter act,KinaseGlo FLuc,ELG1 genotoxic,FLuc counter,SMN2 splice enh,Rab9 prom act
CCC(=O)N1c2ccccc2CC1C(=O)NCc1cccc(C)c1 (centres undefined),nt,nt,nt,-5%,nt,nt
CC1CCCN(C(=O)c2cc3ccccc3cc2O)C1 (centres undefined),-1%,nt,5%,4%,nt,5%
CCOc1ccc(S(=O)(=O)N2CCC(C(=O)NC3CC3)CC2)cc1C,-2%,nt,-1%,0%,nt,-2%
COc1ccc2c(c1)-c1nc(NC(=O)c3cccs3)sc1CC2,3%,-2%,-1%,19µM*,4%,20%
CCN(CC)c1ccc(-c2nc3cnccn3c2NC2CCCC2)cc1,15%,0%,-1%,11µM*,-18%,-3%
COc1cccc(C(=O)Nc2ccc(C3CC3(Cl)Cl)cc2)c1 (centres undefined),2.2µM*,-18%,?,2.7µM*,13µM*,1.1µM*
Cc1cc(NC(=O)c2ccc(Cn3nc(C)c(Br)c3C)o2)no1,-4%,5%,5%,-1%,20µM*,1%
CCOc1cc(C(=O)N2CCc3c([nH]c4ccccc34)C2c2ccccc2)cc(OCC)c1OCC (centres undefined),nt,nt,nt,0%,nt,nt
O=C(Nc1ccc2nc3ccccc3nc2c1)c1ccccc1,1.4µM*,0%,?,1.7µM*,4µM*,0.56µM*
O=C(c1ccc(Cl)c(S(=O)(=O)N2CCOCC2)c1)N1CCc2ccccc2C1,nt,nt,-3%,nt,nt,nt
CCn1cc(-c2cc(C(=O)O)c3ccccc3n2)cn1,6%,?,-9%,2.7µM*,3%,13%
CCc1ccc(N2CCn3c2nc2c3c(=O)n(Cc3c(F)cccc3Cl)c(=O)n2C)cc1,nt,nt,nt,-1%,nt,nt
O=c1c(-c2ccc(O[C@@H]3O[C@H](CO)[C@@H](O)[C@H](O)[C@H]3O)cc2)coc2cc(O)cc(O)c12,nt,1%,nt,nt,nt,nt
N#C/C(=N\Nc1ccc(Cl)cc1)C(=N)N1CCCCCC1,0.4µM*,-1%,1.8µM*,0.95µM*,3.5µM*,0.32µM*
Cn1cccc1C(=O)NC(=O)COC(=O)CC12CC3CC(CC(C3)C1)C2,1%,3%,6%,17µM*,-7%,-4%
CC(=O)N1N=C(c2cccc(NS(C)(=O)=O)c2)CC1c1ccc2c(c1)OCO2 (centres undefined),18%,nt,0%,?,nt,15%
O=C(Nc1cccs1)NC1CCCC1,22%,-11%,17%,-17%,-5%,10%
C(=N\Nc1ccccn1)/c1ccc(N2CCOCC2)cc1,3.2µM*,-20%,?,6µM*,13µM*,2.8µM*
COc1cc(SC)ccc1C(=O)Nc1nc(C)cc(C)n1,?,nt,3%,?,nt,?
CC(C)(C)c1ccc(-c2cc(N)n[nH]2)cc1,0%,-6%,3%,9.5µM*,-12%,-5%
O=C(Nc1nnc(C2CC2)s1)c1n[nH]c(=O)c2ccccc12,1%,nt,-2%,-8%,nt,-3%
O=C(c1cccc(NS(=O)(=O)c2ccc(F)c(F)c2)c1)N1CCCCC1,-2%,nt,1%,-3%,nt,0%
Cc1ccc(/C=C2\SC(=O)N(CCNC(=O)C3CSC4(C)CCC(=O)N34)C2=O)cc1 (centres undefined),7%,nt,-1%,19µM*,nt,8%
Cc1c(C(=O)Nc2ccc(-n3c(C)nc4ccccc4c3=O)cc2)cccc1[N+](=O)[O-],nt,nt,nt,1%,nt,nt
CCOC(=O)c1cnc(-c2ccccc2)nc1N,2.8µM*,?,3.3µM*,9.5µM*,7.1µM*,2µM*
SMILES,NPC1 promoter act,KinaseGlo FLuc,ELG1 genotoxic,FLuc counter,SMN2 splice enh,Rab9 prom act
COc1cccc(/C=N/c2nc3ccccc3[nH]2)c1O,-3%,nt,11%,19µM*,nt,-1%
CCOC(=O)c1ccc(NC(=O)NCc2cccnc2)cc1,-3%,nt,0%,-11%,nt,4%
Nc1nc(-c2cccnc2)nc2sc3c(c12)CCCC3,2µM*,-6%,7.3µM*,1.1µM*,11µM*,3.2µM*
COc1ccc(S(=O)(=O)N(CCc2ccccc2)CC(=O)Nc2cccc(OC)c2)cc1,nt,nt,nt,4%,-12%,nt
Cc1ccoc1C(=O)N1CCN(C(=O)c2occc2C)CC1,1%,nt,3%,2%,nt,2%
CSc1cccc(NC(=O)c2cnn3ccccc23)c1,2.5µM*,nt,?,4.3µM*,nt,2µM*
CC(=O)c1nn(-c2ccc(Cl)cc2)c(=O)[nH]c1=O,-1%,nt,3%,0%,nt,-6%
CCOC(=O)[C@H]1[C@H]2COc3ccc(OC)cc3[C@@H]2N2C(=O)c3cc(F)c(F)cc3NC(=O)[C@@]12C,1%,nt,0%,-2%,nt,-10%
NC(=S)n1[nH]c(-c2ccc([N+](=O)[O-])cc2)c(N=Nc2cccc([N+](=O)[O-])c2)c1=O,0%,3%,-15%,?,-71%,-17%
CCOC(=O)CSc1nc2cc3c(cc2cc1C#N)OCO3,?,1%,23µM*,3%,13µM*,-30%
O=C(CSc1cn(CC(=O)N2CCOCC2)c2ccccc12)N1CCOCC1,2%,nt,1%,-2%,nt,0%
CCOC(=O)c1ccccc1NC(=O)CSc1cc(C)[nH]c(=O)n1,nt,nt,nt,0%,nt,nt
CNC(=S)/N=C(/Nc1ccccc1)c1ccccc1,-2%,6%,-7%,-19%,-17%,-5%
Cc1ccc(O)c(NC(=O)c2ccc3c(c2)C(=O)N(CC(C)C)C3=O)c1,2.8µM*,nt,?,2.4µM*,nt,?
CCN(CC)S(=O)(=O)c1ccc2[nH]c(=O)cc(C(=O)Nc3ccccc3N3CCCC3)c2c1,-3%,nt,-2%,1%,nt,-2%
COc1ccc(-c2cc3nc(-c4ccccc4)cc(C(F)(F)F)n3n2)cc1,nt,nt,nt,-1%,1%,nt
Brc1ccc(-c2cn3ccccc3n2)cc1,0.71µM*,nt,?,0.76µM*,nt,0.4µM*
Cc1ccc2[nH]c(-c3ccccc3)cc(=O)c2c1,?,5%,?,1.7µM*,11µM*,?
CCN(CC)S(=O)(=O)c1ccc(C(=O)OCC(=O)Nc2ccc(-c3nc4ccc(C)cc4s3)cc2)cc1,0.4µM*,-3%,1.6µM*,2.7µM*,1µM*,0.45µM*
CCc1ccc(-n2nc3ccc(NC(=O)c4ccc5c(c4)OCO5)cc3n2)cc1,0%,2%,12%,4%,-14%,-1%
CCC(=O)NCCc1nc2cc(NC(=O)c3ccc(F)cc3)ccc2n1C,1.3µM*,nt,7.3µM*,17µM*,nt,2.8µM*
